Screening data as filed in PubChem.
Only a selection was taken, and hits are over-represented in it overall.
CHX counter: counter-screen hit for Shiga toxin inhibitors, cycloheximide; cell reporter, cycloheximide protein synthesis inhibition counterscreen; max response, %; hit rate 12% among 300,000; AID 2314; in the data active = max response mostly above about 13%, no sharp cut-off; inactive = mostly below about 14%; also: read at 38.3 µM for the half of the compounds with a filed dose; 0% is about no effect
AmpC inh no detg: inhibitors of E. coli AmpC beta-lactamase without detergent. Potency, µM (series often up to 57.1 µM), for inactives: at the highest dose activity change, negative = inhibition, hits mostly inhibitors. hit rate 0.52% among 330,000. P00811. AID 485341. AmpC nitrocefin hydrolysis, absorbance 480 nm, 0.0001% Triton;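 also: potency is read from the fitted curve at half-maximal effect; plate controls were no compound for no effect and no enzyme for full effect; nearly all actives have a fitted effect of over 20% in size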
Target sequence (P00811 whole entry, looked up): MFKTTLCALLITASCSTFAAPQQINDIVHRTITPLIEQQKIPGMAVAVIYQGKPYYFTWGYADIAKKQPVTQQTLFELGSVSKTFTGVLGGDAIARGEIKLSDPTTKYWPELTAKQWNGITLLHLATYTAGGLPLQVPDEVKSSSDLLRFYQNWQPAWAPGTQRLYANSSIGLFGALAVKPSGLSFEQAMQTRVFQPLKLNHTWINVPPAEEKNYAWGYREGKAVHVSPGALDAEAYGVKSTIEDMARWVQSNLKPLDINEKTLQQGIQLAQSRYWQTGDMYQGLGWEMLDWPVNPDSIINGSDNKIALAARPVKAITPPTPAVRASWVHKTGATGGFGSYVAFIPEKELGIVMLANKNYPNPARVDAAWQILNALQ
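AmpC (5.3 nM in the dispensed reagent) in 20 mM phosphate pH 7.0 with 0.01% (detergent screen) or 0.0001% Triton X-100 was preincubated with compounds for 15 min at room temperature. Nitrocefin was then added from an 800 uM solution, and hydrolysis was followed at 480 nm.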
NS1 inh: influenza NS1 inhibition; Potency, µM (titrated, usually from 46.1 µM), for inactives: at the highest dose activity, positive = more growth; hit rate 0.4% among 270,000; calls by dose curve; also: potency is read from the fitted curve at half-maximal effect; actives are rising curves; nearly all actives have a fitted effect of over 50% in size
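Growth recovery, yeast-based: influenza A NS1 expressed in S. cerevisiae causes slow growth, and suppressors are detected by OD600. The parent strain without NS1 is used as positive control.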
Shiga toxin inh: Shiga toxin inhibition | Vero cells, Shiga toxin protein synthesis inhibition reporter | inhibition, % at 38.7 µM | hit rate 9.2% among 290,000; in the data active = inhibition mostly above about 28%, no sharp cut-off; inactive = mostly below about 43%; also: 0% is about no effect
AmpC inh detg: inhibitors of E. coli AmpC beta-lactamase with detergent; P00811; AmpC hydrolysis of nitrocefin, absorbance 480 nm, 0.01% Triton; Potency, µM (top dose mostly 114 µM), for inactives: top-dose activity change, negative = inhibition, hits mostly inhibitors; hit rate 0.041% among 370,000;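 also: potency is read from the fitted curve at half-maximal effect; 0% = no-compound wells and -100% = no-enzyme wells; nearly all actives have a fitted effect of over 25% in size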
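20 mM phosphate pH 7.0 + 0.01% (detergent screen) or 0.0001% Triton X-100; 5.3 nM AmpC reagent; cpd preinc 15 min RT; nitrocefin (800 uM stock) to start; A480 q20 s × 4 min; Activity was normalised to no-enzyme and no-compound control wells.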
The depositor's hits bear a star; i = inactive; ? = inconclusive; · = no result shown; + = active, no number; [ ] = remark or other dose. Unless noted, calls follow the shape of the dose curve; as a rule, active = well fitted curve in the direction sought with a large enough effect; inconclusive = small, poorly fitted or top-dose-only effect, or another doubt; inactive = no such curve, though single readings can be large; an effect the other way counts as inactive or inconclusive.

SMILES	CHX counter	AmpC inh no detg	NS1 inh	Shiga toxin inh	AmpC inh detg
O=C(Cc1ccccc1)NC1CC(=O)N(c2ccc3c(c2)OCCO3)C1 (stereo not given)	·	·	·	·	3%
COc1ccc(-c2cc(C(=O)Nc3c(C)nn(Cc4ccc(C)cc4)c3C)no2)cc1OC	·	·	·	·	18%
O=S(=O)(Nc1ccc(S(=O)(=O)N2CCCC2)cc1)c1ccccc1Br	·	-12%	·	·	-5%
COc1ccc(-c2c(C#N)c(N)nc3c2CCC3)cc1	20*	-22%	·	15	0%
Cc1ccc(N2C(=O)c3ccccc3C2=O)cc1	41*	-5%	-2%	91*	-6%
O=c1[nH]c2ccc(NS(=O)(=O)c3ccc(F)cc3)cc2s1	·	·	·	·	2%
CC(=O)c1cccc(NC(=S)Nc2cccc3ccccc23)c1	44*	-31%	-8%	83*	-15%
COCc1cc(S(=O)c2ccc(Cl)cc2)nc(C)n1 (stereo not given)	16*	-25%	-7%	21	?
CN(C)c1ccc(C(=O)c2ccc(O)cc2O)cc1	29*	-30%	24%	54*	-3%
COc1ccc(Nc2n[nH]c(C)c2[N+](=O)[O-])cc1	32*	-27%	-4%	100*	-7%
O=C(c1ccc(Cl)cc1)n1nc(-c2ccco2)nc1NCc1cccs1	·	·	·	·	11%
COc1ccc2[nH]c3c(c2c1)CCn1c-3nc2sc(C(=O)Nc3ccccc3)c(C)c2c1=O	-2	3%	12%	10	0%
CCN(CC)c1ccc(NC(=O)Nc2cccc(C(C)=O)c2)cc1	20	·	-1%	46*	1%
O=C(/C=C/c1ccco1)c1ccc(NC(=O)C23CC4CC(CC(C4)C2)C3)cc1	8	18µM*	?	13	0%
Cc1ccc(-n2nc(C(=O)N3CCCCC3)c(=O)n(C)c2=O)cc1	·	·	·	·	2%
Cc1ccc(C)c(NC(=O)CN(C)C(=O)c2ccc3[nH]c4c(c3c2)CC(C)CC4)c1 (stereo not given)	·	61%	·	·	-5%
O=C(O)CC(NNC(=O)c1ccccc1)C(=O)Nc1cccc([N+](=O)[O-])c1 (stereo not given)	23*	-23%	3%	72*	3%
CCSc1ccc(-c2cccc([N+](=O)[O-])c2)nn1	53*	-15%	·	+	0%
COC(=O)c1ccc(CSc2n[nH]c(=S)s2)o1	-4	-12%	-4%	-8	?
CSCCC(=O)Nc1nc(-c2ccccn2)cs1	21*	-15%	·	36	6%
COc1ccc(C(=O)/C=C/c2ccccc2)c(OC)c1	32*	-13%	-8%	54*	-1%
Cc1cc2c(c(=O)n1-c1ccccc1)C1O[C@](c3ccsc3)(Cc3cc(C#N)ccc31)O2	1	-55%[11.4 µM]	-5%	i	-15%[22.9 µM]
COc1ccc(NC(=O)c2cc(S(=O)(=O)N3CCc4ccccc43)cn2C)cc1	14*	?	0%	28*	?
COCCN(CCOC)c1ncnc2c1cnn2-c1ccc(Cl)cc1	60*	79%	-59%	76*	1%
CCN(CC)c1ccc(NC(=O)COc2ccc(C#N)cc2)cc1S(=O)(=O)Nc1ccc(OC)cc1	-7	5µM*	?	-8	-1%
SMILES	CHX counter	AmpC inh no detg	NS1 inh	Shiga toxin inh	AmpC inh detg
C/C(=C\C(=O)c1ccccc1)Nc1ccc(Br)c(Cl)c1	23*	-13%	-9%	98	0%
CC(C)(C)C1CCc2nc(NC(=O)Cc3cn4ccsc4n3)sc2C1 (stereo not given)	37*	0%	?	146*	-11%
COc1c(C)cc(C(=O)C2CCCN(C(=O)c3csc(C)n3)C2)cc1C (stereo not given)	-3	40%	-12%	-8	-14%
O=S(=O)(c1ccc(F)cc1)N1CCC(n2c(C(F)(F)F)nc3cccnc32)CC1	·	·	·	·	-4%
N#C/C(=C\C=C\c1ccccc1)C(=O)N1CCCC1	22*	-2%	3%	70*	-12%
CCOC(=O)c1c(C)[nH]c(C(=O)OCc2ccccc2)c1C	87*	-15%	-5%	60*	6%
C=CCn1c(Cc2ccccc2)n[nH]c1=S	-3	-18%	6%	-1	4%
Cc1nc2ccc(N)cc2s1	-1	-2%	-14%	-3	?
CS(=O)(=O)c1cccc(NC(=O)c2ccc(Cl)c(Cl)c2)c1	18	-22%	-8%	54*	-1%
Cc1ccc(C(=O)/C=C/c2ccc3c(c2)OCO3)o1	49*	-12%	-14%	52*	-11%
O=C(Cc1nnc(NC(=O)Nc2ccc(F)cc2)s1)Nc1ccccc1	-2	-31%	6%	22	-7%
CC(C)CNc1oc(-c2ccc(F)cc2)nc1C#N	16*	-21%	-12%	40*	-11%
NC(=O)CC1C(=O)N(c2ccccc2)C(=S)N1NC(=O)c1ccccc1 (stereo not given)	27*	-20%	3%	32	-1%
O=C(Cc1ccccc1)N/N=C/c1cc(Br)cs1	14*	-19%	-2%	17	?
CSCC[C@H](NC(=O)[C@H](Cc1ccccc1)n1c(=O)[nH]c2ccccc2c1=O)C(=O)N1CCC[C@H]1C(=O)O	-4	-8%	?	-11	-9%
COc1ccc(Cc2nc(C(=O)Nc3ccc(Cl)cc3)cs2)cc1	1	-30%	-56%	-12	3%
CCN(CC)c1ncnc2c1[nH]c1ccccc12	-3	-30%	0%	-22	0%
COc1ccc(-c2cc(-c3ccc4c(c3)NC(=O)CO4)nc3c2COc2ccc(C)cc2-3)cc1	·	·	·	·	4%
O=C(Nc1cccc2ccccc12)N1CC=C(c2ccccc2)CC1	-4	-16%	4%	35	-7%
Cc1nc2ccccc2[nH]c1=O	0	0%	1%	17	-3%
CC(C)(C)C(=O)Nc1ccc(-c2cnco2)cc1	21*	-6%	1%	64*	7%
Cn1cc(Br)c(C(=O)N/N=C/c2cc3c(cc2Cl)OCO3)n1	24*	-15%	-1%	55	-3%
Cc1onc(-c2ccccc2)c1C(=O)Nc1nc2c(s1)C(=O)CC(C)(C)C2	1	-49%	4%	-10	0%
CCOC(=O)Nc1nc(-c2ccc(F)cc2F)cs1	55*	-24%	-18%	12*	-1%
CCO/C=C1/C(=O)N(c2ccc(OC)cc2)C(=O)c2ccccc21	9	-22%	·	-6	2%
SMILES	CHX counter	AmpC inh no detg	NS1 inh	Shiga toxin inh	AmpC inh detg
CC(C)c1ccc(/C=C/C(=O)N2CCCCCC2)cc1	21*	30%	-16%	31	-12%
Nc1nc(-c2cccc([N+](=O)[O-])c2)cc(-c2cc(-c3cccc([N+](=O)[O-])c3)nc(N)n2)n1	·	·	-1%	·	·
N#Cc1ccc(Oc2c(Cl)cncc2Cl)cc1	-5	-20%	-3%	-8	0%
CCN1CCCC1CNC(=O)c1cc(COc2ccc(C)c(C)c2)on1 (stereo not given)	32*	39%	3%	53*	-6%
O=C(Cc1csc(-c2ccccc2)n1)NCc1ccc(F)cc1	-1	0%	-11%	4	-15%
COCCN(C)C(=O)CCc1nnc(Cc2ccc(-c3ccccc3)cc2)o1	10	175%	-5%	-15	3%
